# Source: PubChem BioAssay
# aSyn UTR act = Activators via SNCA 5'UTR binding, MLPCN; alpha-synuclein 5'UTR reporter, activators screen; activity score, % (tested at 7.5 µM), hits read low; hit rate 7.1% among 300,000; AID 1814; in the data active = activity score below about -60%
# An asterisk follows results filed as active. Only a sample is shown.
SMILES,aSyn UTR act
COc1ccc(NC(=O)/C=C/c2ccc3c(c2)OCO3)cc1,-90.6*
Cc1ccc(NC(=O)c2ccc(NCCN)c([N+](=O)[O-])c2)cc1,-98.8*
O=C(/C=C/c1cc(Br)ccc1F)Nc1cccnc1,-117.8*
Cc1noc(C)c1COC(=O)c1ccc(-c2nc3ccccc3s2)s1,-205.6*
Cc1cc(OCC(=O)NC(C)(C)C)ccc1Cl,-93.4*
Cc1ccc(C(=O)NCCc2csc(C)n2)cc1,-80.7*
CC(NC(=O)c1sc2ccccc2c1Cl)C1CCCO1 (stereo not given),-65.4*
CCC(=O)Oc1ccc(NC(=O)CSCc2ccccc2)cc1,-105.8*
Cc1ccc2nc(NC(=O)c3ccccn3)sc2c1,111.4
Nc1ccc2nc(SCC(=O)c3ccccc3)sc2c1,-74.5*
Nc1cc(=O)[nH]c(SCCSc2ccccc2F)n1,67.4
CCCCCn1cnc2sc(-c3ccccc3)cc2c1=O,-298.6*
CC(=O)c1ccc(OCc2cc(C(=O)N3CC[C@@H]4CCCC[C@H]4C3)no2)cc1,-125.7*
Cc1nc2cc(NC(=O)NCCC3=CCCCC3)ccc2o1,-151.4*
O=C(c1ccco1)N1CCN(Cc2c(F)cccc2Cl)CC1,-74.8*
CC(C)c1ccc(/C=N/NC(=O)CCNC(=O)c2ccccc2)cc1,-63.2*
Oc1ccc(N=Nc2c(O)ccc3ccccc23)cc1,-97.6*
CSc1cccc(CNC(=O)C2CCC(=O)N(Cc3cccc(C(F)(F)F)c3)C2)c1 (stereo not given),-72.6*
N#Cc1c(NC(=O)c2ccco2)sc2c1CCC2,-132.8*
Cc1cccc(C2NC(=O)c3c(sc(C)c3C)N2)c1O (stereo not given),-86.9*
COc1ccc(C(=O)O/N=C(/c2ccccc2)c2ccncc2)cc1,-71.7*
Cc1ccc(O)c(NC(=O)c2noc(C(C)C)c2[N+](=O)[O-])c1,-86.3*
CCOC(=O)CC(=O)CSc1nc2c(cc1C#N)CCCCC2,-138.0*
CCC(C)NC(=O)CSc1nc2ccsc2c(=O)n1NC(=O)c1ccccc1 (stereo not given),-66.6*
O=C(CCc1ccccc1)Nc1ccc(F)cc1F,-67.8*
SMILES,aSyn UTR act
O=C(Nc1ccc2nc(-c3cccs3)[nH]c2c1)c1cccs1,-223.0*
Cc1c(Cl)ccc2sc(NC(=O)c3ccco3)nc12,-198.7*
CN1/C(=C/C(=O)C2CCC2)Sc2ccccc21,-88.8*
O=C(Nc1ccc2c(c1)ncn2C1CCCCC1)c1ccco1,-116.7*
CN(C)c1ccc(NC2=C(Cl)C(=O)c3ccccc3C2=O)cc1,-116.1*
O=C(CCl)Nc1ccc(N=Nc2ccccc2)cc1,-63.1*
CC(C)Sc1nnc(NC(=O)c2ccc3c(c2)OCO3)s1,-118.1*
COc1cc(OC)cc(C(=O)/C=C2\Sc3ccccc3N2C)c1,-154.3*
CC(=O)c1ccc(NC(=O)CSc2nc(N)c3cc4c(nc3n2)CCCC4)cc1,-78.9*
COc1ccccc1C(=O)N1CCN(CCNC(=O)C(=O)Nc2ccc(Br)c(C)c2)CC1,-89.2*
Cc1ccc(C(=O)COC(=O)c2ccc(O)cc2)cc1,-182.3*
Cc1ccc(-n2c([S-])c(C(=O)Nc3ccc(OC(F)F)cc3)[n+]3ccc(C(=O)NCCO)cc23)cc1C,-72.0*
Cc1cc(C(=O)Nc2ccc3c(c2)CCC3)ccc1[N+](=O)[O-],-187.4*
CCOc1ccc(-c2nc(CCl)cs2)cc1OC,-104.5*
CSc1nc(N)nc(SCC(=O)Nc2cccc(F)c2)c1C#N,-73.2*
Cc1nc2ccc(NC(=O)Cc3cccs3)cc2s1,-148.4*
O=C(NNc1ncnc2ccccc12)c1cccc(Cl)c1,-84.0*
O=c1c2ccccc2nc(N/N=C/c2c(O)ccc3ccccc23)n1O,82.2
Cc1ccc(C)n1-c1cccc(NC(=O)c2ccccc2)c1,-72.7*
O=[N+]([O-])c1ccc(N/N=C/c2ccccc2O)cc1,-165.1*
O=c1c2cc(-c3ccccc3)sc2nc2n1N=C(c1ccccc1)CS2,-142.1*
Cc1cc(C(=O)NCCC2=CCCCC2)ccc1[N+](=O)[O-],-121.1*
O=C(Nc1ccc(-c2ccc([N+](=O)[O-])cc2)cc1)c1ccccc1F,-69.3*
CCOC(=O)Cn1cnc(-c2ccc([N+](=O)[O-])cc2)c1,-76.6*
O=C(COc1ccc(Cl)cc1Cl)NCc1ccco1,-64.1*
SMILES,aSyn UTR act
Cc1cccn2cc(-c3ccc4c(c3)NC(=O)CO4)nc12,-96.6*
COc1cccc([C@@H]2Oc3ccc(OC)cc3C(=O)[C@H]2O)c1,-138.4*
CC1(C)CC(=O)c2cnc(N3CCc4ccccc4C3)nc2C1,-217.8*
O=C(N/N=C(\c1ccccc1)c1cccnc1)c1cccc(F)c1,80.4
COc1ccc(NC(=O)Nc2cccc(C)n2)cc1,-201.2*
COc1cc(OC)cc(C(=O)N=c2sc3ccccc3n2C)c1,-149.4*
CC(C)c1ccc(-c2nnn(CCC#N)n2)cc1,-106.5*
C/C(=N/OC(=O)CC(C)C)c1cc(-c2ccc(Cl)cc2)no1,-145.7*
O=C(Nc1ccc2nsnc2c1)N1CCCCCC1,-98.0*
Cc1ccc2oc(-c3cccc(NC(=O)c4ccccn4)c3)nc2c1,-95.7*
O=C1N=C(N2CCCCC2)S/C1=C/C1=Cc2ccccc2OC1,-102.8*
CCOC(=O)N1CCN(C(=O)c2ccc(C#CC3(O)CCCCC3)cc2)CC1,-63.8*
OCCCCNc1cccc2ccccc12,-63.7*
